Each structure is given as a SMILES string. Calls of active or inactive are those of the source. Unless noted, the rule behind the calls is not given here.

The nature of assay [1]: HepG2 liver cancer cell viability effects, profiling panel, resazurin fluorescence, 24 h, PK04 Diversity Set (AID 1172). Conditions: higher = more signal.
Assay [2] in a line: basal S. cerevisiae growth modulation, no modifier, primary screen, OD600, strain BY4716, 24 h, basal condition (AID 1173). The note with it: OD600, 24 h, higher = more signal, called active from +8 up or from −8 down.
Assay [3] in a line: MM1S myeloma cell viability, profiling panel, resazurin fluorescence, basal, 24 h, PK04 Diversity Set (AID 1174). Conditions: higher = more signal, called active from +8 up or from −8 down.
In assay [4] the target is Dihydroorotate dehydrogenase (quinone), mitochondrial (Plasmodium falciparum (isolate 3D7)) (UniProt Q08210). Description: PfDHODH enzyme inhibitors, primary screen, biochemical, C-terminal His tag, absorbance 600 nm (AID 1175).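 Note: recombinant parasite enzyme with a five histidine tag at its C terminus.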 The note with it: DCIP absorbance 600 nm, higher = more signal, called active from +8 up or from −8 down.
The nature of assay [5]: P. aeruginosa biofilm formation inhibitors, primary screen, strain PAO1, LB-PBS medium, absorbance 600 nm (AID 1176). The note with it: P. aeruginosa PAO1 growth/biofilm, A600, 12 h; higher = more signal.
The nature of assay [6]: S. cerevisiae RM11-1a growth modifiers, primary screen, strain RM11-1a, OD600, basal, 24 h (AID 1177).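 Note: cultures grown under basal conditions with no added stressor.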 Conditions: OD600, 24 h, higher = more signal, called active from +8 up or from −8 down.
Assay [7] in a line: E. coli acrAB mutant growth effects, primary screen, E. coli filamentation inducers, strain DRC39, OD650, 24 h (AID 1178).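 Note: growth measured as culture turbidity by optical density at 650 nm.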 Conditions: higher = more signal, called active from +8 up or from −8 down.
A short description of assay [8]: E. coli acrAB mutant growth effects, primary screen, E. coli filamentation inducers, strain DRC39, OD650, 48 h (AID 1179).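 Note: screen aims at cell division blockers that make cells filament.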 The note with it: E. coli DRC39 delta-acrAB growth, higher = more signal, called active from +8 up or from −8 down.
Assay [9] in a line: RPMI8226 myeloma cell viability, profiling panel, resazurin fluorescence, basal, 24 h, PK04 Diversity Set (AID 1180).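 Note: RPMI8826 multiple myeloma cell line at 5000 cells per well.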 The note with it: higher = more signal.
Assay [10] deals with E3 ubiquitin-protein ligase XIAP (Homo sapiens) (UniProt P98170). Description: XIAP binders, primary screen, biophysical, small-molecule microarray, fluorescence 635 nm (AID 1181).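 Note: score merges 667 nm emission and signal to noise over triplicate slides.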 The note with it: small-molecule microarray binding, higher = more signal.
Assay [11] deals with XIP peptide (Xip251-270) binding. Description: small-molecule binders of XIP peptide, primary screen, biochemical, small-molecule microarray, fluorescence 635/667 nm, 0.1 µg/mL protein (AID 1182). Conditions: fluorescent protein binding, 635 nm, higher = more signal, called active from +8 up or from −8 down.
In assay [12] the test system is XIP peptide (Xip251-270). Description: small-molecule binders of XIP peptide, primary screen, biochemical, small-molecule microarray, fluorescence 635/667 nm, 0.5 µg/mL protein (AID 1183). The note with it: small-molecule microarray binding, fluorescence 635 nm; higher = more signal.
Assay [13] can be described thus: Plasmodium falciparum growth inhibition, primary screen, strain 3D7, DAPI fluorescence, 100 nL (AID 1184).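 Note: parasites grown inside human red blood cells in medium with human serum.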 The note with it: P. falciparum 3D7 growth, 3 d, higher = more signal.
In assay [14] the target is Homeobox protein Hox-A13 (Mus musculus) (UniProt Q62424). Description: inhibitors of HoxA13-DNA binding, primary screen, biochemical, fluorescence polarization, labeled oligonucleotide (AID 1185). The note with it: 15 min, higher = more signal, called active from +8 up or from −8 down.
Assay [15] in a line: inhibitors of hydroxyurea-induced Chk1 phosphorylation, primary screen, imaging, HeLa, phospho-Chk1 antibody, percent positive cells (AID 1186). Conditions: hydroxyurea-induced phospho-Chk1 immunofluorescence imaging, higher = more signal.
A short description of assay [16]: inhibitors of hydroxyurea-induced Chk1 phosphorylation, primary screen, imaging, HeLa, phospho-Chk1 nuclear intensity (AID 1187). Conditions: hydroxyurea-induced phospho-Chk1 immunofluorescence imaging, higher = more signal.

Chain of E3 ubiquitin-protein ligase XIAP (Homo sapiens) (P98170 whole entry, looked up): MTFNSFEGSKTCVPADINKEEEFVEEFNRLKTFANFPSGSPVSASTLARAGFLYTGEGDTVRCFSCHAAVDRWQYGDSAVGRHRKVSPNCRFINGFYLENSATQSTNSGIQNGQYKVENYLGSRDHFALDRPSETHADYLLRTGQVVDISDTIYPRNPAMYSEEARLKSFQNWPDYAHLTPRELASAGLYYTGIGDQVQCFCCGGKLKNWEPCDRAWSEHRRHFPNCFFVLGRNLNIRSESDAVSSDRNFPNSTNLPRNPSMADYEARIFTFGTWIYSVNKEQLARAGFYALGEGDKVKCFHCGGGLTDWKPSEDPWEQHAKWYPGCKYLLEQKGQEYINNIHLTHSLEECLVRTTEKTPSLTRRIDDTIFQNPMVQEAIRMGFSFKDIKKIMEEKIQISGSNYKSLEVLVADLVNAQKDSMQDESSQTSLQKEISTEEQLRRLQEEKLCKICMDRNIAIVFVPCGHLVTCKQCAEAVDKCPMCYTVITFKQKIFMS
Chain of Dihydroorotate dehydrogenase (quinone), mitochondrial (Plasmodium falciparum (isolate 3D7)) (Q08210 whole entry, looked up): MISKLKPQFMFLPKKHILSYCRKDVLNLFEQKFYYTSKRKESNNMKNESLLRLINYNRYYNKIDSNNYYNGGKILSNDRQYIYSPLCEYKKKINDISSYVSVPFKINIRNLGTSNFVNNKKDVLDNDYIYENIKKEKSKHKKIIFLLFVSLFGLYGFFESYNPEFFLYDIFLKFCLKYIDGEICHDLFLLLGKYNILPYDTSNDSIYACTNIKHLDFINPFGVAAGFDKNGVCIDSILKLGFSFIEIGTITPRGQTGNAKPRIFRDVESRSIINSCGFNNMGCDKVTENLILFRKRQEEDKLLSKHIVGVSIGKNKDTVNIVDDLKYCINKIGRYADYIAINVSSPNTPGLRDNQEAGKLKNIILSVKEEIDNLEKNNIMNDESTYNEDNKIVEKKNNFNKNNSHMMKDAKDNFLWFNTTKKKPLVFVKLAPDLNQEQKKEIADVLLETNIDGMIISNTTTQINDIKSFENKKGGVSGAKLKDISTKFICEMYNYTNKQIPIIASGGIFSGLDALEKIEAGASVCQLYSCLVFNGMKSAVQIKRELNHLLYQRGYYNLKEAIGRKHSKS
Chain of Homeobox protein Hox-A13 (Mus musculus) (Q62424 whole entry, looked up): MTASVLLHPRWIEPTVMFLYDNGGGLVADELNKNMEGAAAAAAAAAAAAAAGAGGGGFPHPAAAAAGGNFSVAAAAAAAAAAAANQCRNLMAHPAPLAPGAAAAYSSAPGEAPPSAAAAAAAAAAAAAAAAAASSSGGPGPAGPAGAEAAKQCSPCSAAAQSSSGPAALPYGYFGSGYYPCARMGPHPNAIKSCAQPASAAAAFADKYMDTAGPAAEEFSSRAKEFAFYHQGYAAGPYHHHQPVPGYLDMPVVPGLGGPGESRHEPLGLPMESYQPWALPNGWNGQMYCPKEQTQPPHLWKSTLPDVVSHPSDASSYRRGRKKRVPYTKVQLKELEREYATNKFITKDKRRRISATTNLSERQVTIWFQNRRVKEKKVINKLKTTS

`COCCn1c(C(=O)N2CCCC2)cc2c1C[C@H]1CN(C(=O)c3ccccc3)[C@@](Cc3ccc(OC)cc3)(C(=O)OC)[C@@H]21`: the z-score in assay [1] was -0.818; in [2], -0.35 (inactive); in assay [3] it was -0.716 (inactive); in assay [5] it was 0.576 (inactive); in assay [6], -0.944 (inactive); in assay [7], -0.0628 (inactive). Further, the z-score was 0.763 (inactive) in assay [8]; -0.939 in assay [9]; -1.55 in assay [13]; -4.97 (inactive) in [14]; -0.598 (inactive) in assay [15]; -0.634 (inactive) in assay [16]. Moreover, the composite z-score in assay [4] was -1.79 (inactive); in assay [10] it was 0.232; in [11] it was 0.541 (inactive); in assay [12] it was 0.603.

`CCOC(=O)N1C(c2ccc(OCCCO)cc2)=NC(C(=O)OC)N1C(=O)OCC` (centres undefined): the z-score in assay [1] is 0.33; in assay [2], -0.445 (inactive); in assay [3] it was 0.715 (inactive); in [5] it was -0.565 (inactive); in assay [6], -1.08 (inactive); in assay [7] it was 0.857 (inactive). In addition, the z-score in [8] is 1.52 (inactive); in [9], 0.96; in assay [13], -1.28; in assay [14] it was -4.45 (inactive); in assay [15] it was -0.231 (inactive); in assay [16], -0.116 (inactive). Moreover, the composite z-score is -0.294 (inactive) in [4], 0.0707 in [10], 1.43 (inactive) in assay [11] and 0.735 in [12].

On to `COc1ccc([Si](C)(C)[C@H]2[C@H](CC(=O)N3CCC[C@H]3CO)O[C@@]3(C(=O)N(Cc4cccc(N5CCC5=O)c4)c4ccccc43)[C@@H]2C)cc1`, for which the z-score in [1] was -1.26; in assay [2], 0.124 (inactive); in assay [3] it was -0.616 (inactive); in assay [5], 0.507 (inactive); in [6], 1.23 (inactive); in [7], 0.791 (inactive). For the same compound, the z-score in assay [8] was 0.473 (inactive); in [9], -0.826; in assay [13], -2.04; in [14] it was -3.58 (inactive); in assay [15], 0.307 (inactive); in assay [16], 0.429 (inactive). Further, the composite z-score in [4] was -7.33 (inactive); in [10] it was -0.152; in [11] it was 0.185 (inactive); in assay [12], 0.543.

Regarding `C=CCOC(=O)[C@@H]1[C@H]2C(=O)O[C@H](c3ccccc3)[C@H](c3ccccc3)N2[C@H](c2ccc(OCCOC(=O)[C@H]3C[C@H]4C(=O)N[C@@H](CCCC[N+](C)(C)C)C(=O)N4[C@H]3c3cccc(OCCO)c3)cc2)[C@@]12C(=O)Nc1ccc(I)cc12`, the z-score is -0.0059 in [1]; 1.68 (inactive) in [2]; -1.05 (inactive) in [3]; 3.37 (inactive) in assay [5]; 1.12 (inactive) in assay [6]; -0.708 (inactive) in assay [7]. Moreover, the z-score was -1.23 (inactive) in [8]; -0.521 in assay [9]; -1.82 in [13]; 1.38 (inactive) in assay [14]; -0.118 (inactive) in assay [15]; -0.176 (inactive) in assay [16]. Besides, the composite z-score is -0.483 (inactive) in assay [4], 0.104 in assay [10], 1.31 (inactive) in assay [11] and 0.646 in assay [12].

Turning to `O=C1C2C=CC(C(O)CCc3ccccc3)N(Nc3ccccc3)C2C(=O)N1c1ccccc1` (centres undefined), the z-score in assay [1] is -0.999; in assay [2], -0.287 (inactive); in [3], -1.81 (inactive); in assay [5], 1.12 (inactive); in assay [6] it was 0.361 (inactive); in assay [7], -0.97 (inactive). Besides, the z-score in [8] is -1.18 (inactive); in assay [9], -1.67; in assay [13] it was -0.467; in assay [14], -3.23 (inactive); in [15], 0.684 (inactive); in assay [16], 0.448 (inactive). Besides, the composite z-score is 0.228 (inactive) in [4], -0.16 in [10], 0.792 (inactive) in assay [11] and 0.802 in assay [12].

Take `O=C1O[C@H](c2ccccc2)[C@H](c2ccccc2)N2[C@H]1[C@@H](C(=O)NC[C@H](O)c1ccccc1)[C@]1(C(=O)Nc3ccc(C#CC4(O)CCCCCC4)cc31)[C@H]2c1ccccc1OCCO`: the z-score in [1] was -2.48; in [2], 1.6 (inactive); in assay [3], -7.19 (inactive); in assay [5], 2.83 (inactive); in assay [6], 3.43 (inactive); in [7] it was 0.408 (inactive). In addition, the z-score was 0.283 (inactive) in assay [8]; -6.96 in assay [9]; -2.04 in [13]; -2.77 (inactive) in assay [14]; -0.0899 (inactive) in assay [15]; -0.0113 (inactive) in [16]. In addition, the composite z-score is -0.147 (inactive) in assay [4], 0.165 in assay [10], -0.34 (inactive) in [11] and 0.814 in assay [12].

With `[N-]=[N+]=NCc1ccccc1C[C@]1(C(N)=O)N=C(c2ccc(OCCCO)cc2)O[C@H]1c1ccccc1N=[N+]=[N-]`, the z-score in [1] was 0.776; in assay [2], 0.603 (inactive); in [3], -1.2 (inactive); in assay [5], 1.54 (inactive); in assay [6], 2.09 (inactive); in assay [7], 0.616 (inactive). The z-score was 0.116 (inactive) in [8]; -1.24 in assay [9]; -2.06 in assay [13]; -4.7 (inactive) in assay [14]; -0.118 (inactive) in assay [15]; -0.0296 (inactive) in [16]. Besides, the composite z-score in [4] was 1.56 (inactive); in [10] it was -0.0444; in assay [11], 2.56 (inactive); in assay [12], 0.664.

On to `COC(=O)[C@@]1(Cc2ccc(F)cc2)[C@H]2c3cc(C(=O)N4CCCC4)n(Cc4ccc(Cl)c(C(F)(F)F)c4)c3C[C@H]2CN1C(=O)c1ccccc1`, for which the z-score in assay [1] is -1.03; in assay [2] it was 1.55 (inactive); in [3], -2.02 (inactive); in [5], 0.84 (inactive); in assay [6], 0.78 (inactive); in [7], -0.178 (inactive). Besides, the z-score in assay [8] is 0.272 (inactive); in [9] it was -3.32; in [13] it was -1.45; in assay [14] it was -2.22 (inactive); in assay [15], 0.612 (inactive); in assay [16], -0.126 (inactive). In addition, the composite z-score in assay [4] is 0.0979 (inactive); in assay [10], 0.553; in assay [11], 0.15 (inactive); in [12], 0.625.

With `CC1CC/C=C\[C@H]2OC34C=CCN(c5ccc6ccccc6c5)C(=O)[C@H]3N(CCCCCO)C(=O)[C@@H]4C2C(=O)O1` (some centres undefined), the z-score in assay [1] is -0.304; in [2] it was -0.317 (inactive); in assay [3], -0.634 (inactive); in assay [5] it was -0.484 (inactive); in assay [6], -0.122 (inactive); in assay [7], 0.11 (inactive). Moreover, the z-score is 0.312 (inactive) in [8]; -0.0986 in assay [9]; -0.0643 in assay [13]; -6.06 (inactive) in [14]; 0.549 (inactive) in assay [15]; -0.382 (inactive) in assay [16]. For the same compound, the composite z-score in assay [4] is -0.164 (inactive); in assay [10] it was -0.471; in assay [11], 1.37 (inactive); in [12], -0.165.

These data come from PubChem BioAssay.
